ChEMBL document CHEMBL1201862, “PubChem BioAssay data set” (2004)
Screen size: about 400,000 compounds; about 1,900 (0.47%) were called active. Another 14% or so got no clear call; they are omitted. How the calls were made is not given here. Only a selection was taken, and actives are over-represented in it overall.

molecular target: Ataxin-2 (Homo sapiens) (UniProt Q99700); test: qHTS for Inhibitors of ATXN expression.; format: functional
Sequence (Q99700 whole entry): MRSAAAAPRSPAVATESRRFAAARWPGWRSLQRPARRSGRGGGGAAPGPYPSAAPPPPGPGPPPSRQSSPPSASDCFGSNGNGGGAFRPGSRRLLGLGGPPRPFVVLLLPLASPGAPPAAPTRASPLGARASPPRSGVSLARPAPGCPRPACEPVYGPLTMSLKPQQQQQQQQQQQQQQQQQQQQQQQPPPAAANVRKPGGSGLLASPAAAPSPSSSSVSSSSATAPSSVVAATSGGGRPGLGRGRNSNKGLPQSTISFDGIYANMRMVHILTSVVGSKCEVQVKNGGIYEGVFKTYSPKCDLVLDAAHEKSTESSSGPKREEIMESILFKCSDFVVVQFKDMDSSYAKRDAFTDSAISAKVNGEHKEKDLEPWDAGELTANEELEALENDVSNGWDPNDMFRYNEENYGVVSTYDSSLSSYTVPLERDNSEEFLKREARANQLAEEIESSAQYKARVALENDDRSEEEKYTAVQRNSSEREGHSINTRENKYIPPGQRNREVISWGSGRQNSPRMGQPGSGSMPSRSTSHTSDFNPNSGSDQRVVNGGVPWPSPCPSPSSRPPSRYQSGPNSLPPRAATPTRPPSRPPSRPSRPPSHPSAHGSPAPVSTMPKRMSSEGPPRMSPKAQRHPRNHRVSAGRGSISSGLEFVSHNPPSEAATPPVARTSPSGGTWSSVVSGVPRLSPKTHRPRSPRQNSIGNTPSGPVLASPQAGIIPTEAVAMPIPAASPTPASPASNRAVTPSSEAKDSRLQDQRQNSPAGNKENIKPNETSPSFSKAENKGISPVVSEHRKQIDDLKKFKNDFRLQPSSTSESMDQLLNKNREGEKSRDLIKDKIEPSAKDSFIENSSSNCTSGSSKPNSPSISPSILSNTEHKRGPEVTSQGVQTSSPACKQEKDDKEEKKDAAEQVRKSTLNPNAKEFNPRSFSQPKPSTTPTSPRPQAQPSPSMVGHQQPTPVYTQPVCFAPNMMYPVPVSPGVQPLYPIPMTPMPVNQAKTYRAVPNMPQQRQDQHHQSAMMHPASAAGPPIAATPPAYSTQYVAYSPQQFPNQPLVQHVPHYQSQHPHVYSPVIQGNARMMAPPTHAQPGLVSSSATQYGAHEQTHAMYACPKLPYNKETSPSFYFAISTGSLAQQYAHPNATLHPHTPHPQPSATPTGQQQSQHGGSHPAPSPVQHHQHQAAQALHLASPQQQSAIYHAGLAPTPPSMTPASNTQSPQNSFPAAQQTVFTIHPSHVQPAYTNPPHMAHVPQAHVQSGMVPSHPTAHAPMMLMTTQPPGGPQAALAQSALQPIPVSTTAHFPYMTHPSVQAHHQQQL

SMILES | Potency
Nc1ccc2c(c1)Cc1cc([N+](=O)[O-])ccc1-2 | inactive
C=C1C(=O)O[C@@H]2C[C@@H](C)[C@@H]3C=CC(=O)[C@@]3(C)[C@@H](OC(=O)CC(=O)O[C@H]3[C@@H]4C(=C)C(=O)O[C@@H]4C[C@@H](C)[C@@H]4C=CC(=O)[C@]43C)[C@H]12 | 0.562 µM (active)
CCOC(=O)[C@]12Cc3ccccc3[C@H]1N(C(C)C)C(=O)c1ccccc12 | 22.4 µM (active)
O=C(Nc1cccc(C(F)(F)F)c1)C1CCCN1S(=O)(=O)c1cccc2nsnc12 (configuration not stated) | 22.4 µM (active)
Cc1cc(N(CCCl)CCCl)ccc1C=Cc1ccncn1 | inactive
CCCNC(=O)c1c(N)n(Cc2ccco2)c2nc3ccccc3nc12 | inactive
N#Cc1cccc(NC(=O)CSc2nc3c(cc2C#N)N2CCC3CC2)c1 | inactive
C=CC[N+]1(C)C2CCC1CC(O)C2 (configuration not stated) | inactive
CCOc1ccc(N2C(=O)NC(=O)/C(=C\c3ccccc3[N+](=O)[O-])C2=O)cc1 | inactive
O=C(c1ccc(-c2ccccc2)c(F)c1)C1CCCN(CCO)C1 (configuration not stated) | inactive
c1ccc(-c2cc(-c3ccccc3)[n+](-c3ccccc3)c(-c3ccccc3)c2)cc1 | 25.1 µM (active)
C/C(NCc1cccnc1)=C1/C(=O)NC(=O)N(c2ccc(Cl)cc2)C1=O | inactive
O=C1CN=C(c2ccccc2)c2cc(Cl)ccc2N1Cc1ccc(Cl)cc1 | 28.2 µM (active)
COCCCn1c(N)c(C(=O)OC(C)COC)c2nc3ccccc3nc21 (configuration not stated) | inactive
COc1ccc(-c2nc(CN3C(=O)CN=C(c4ccccc4)c4cc(Cl)ccc43)c(C)o2)cc1 | 35.5 µM (active)
CC(=O)OC1C2(CC3N4C(=O)C5(CO)SSC4(CC31O)C(=O)N5C)OC(C)C(C)(C)C2=O (configuration not stated) | 2.38 µM (active)
CCCCn1c(N)c(C(=O)OCCOC)c2nc3ccccc3nc21 | inactive
Cc1cccc(N2C(=O)NC(=O)/C(=C/c3cc4c(cc3[N+](=O)[O-])OCO4)C2=O)c1 | inactive
CCOC(=O)[C@]12Cc3cc(C)ccc3[C@H]1N(C(C)C)C(=O)c1ccccc12 | 11.2 µM (active)
C=C1C(=O)O[C@@H]2C[C@@H](C)[C@H]3C=CC(=O)[C@]3(O)C[C@@H]12 | 22.4 µM (active)
O=C(CCN1CCN(c2ccccc2)CC1)c1ccc(Br)cc1 | 39.8 µM (active)
C[n+]1c2cc(N)ccc2cc2ccc(N)cc21 | inactive

SMILES | Potency
CCC(=O)N1N=C2C3CCN(CC3)C2C1c1ccc(C)cc1 (configuration not stated) | inactive
O=C1NC(=O)C(=Cc2ccc(SC3CCCCC3)o2)C(=O)N1 | 22.4 µM (active)
CN1C(=O)/C(=C/c2cccn2-c2ccc3ccccc3c2)C(=O)NC1=S | 39.8 µM (active)
Fc1cccc(F)c1CN1CCN(c2ccc(Cl)cc2)CC1 | inactive
CCC1(O)C(=O)OCc2c1cc1n(c2=O)Cc2cc3cc(O)ccc3nc2-1 (configuration not stated) | inactive
COP(=O)(OC)c1nc(-c2ccc([N+](=O)[O-])cc2)oc1N1CCCCC1 | inactive
CC[N+](C)(CC)CCC[n+]1c(-c2ccccc2)c2cc(N)ccc2c2ccc(N)cc21 | 11.2 µM (active)
Nc1c(C(=O)NCCN2CCOCC2)c2nc3ccccc3nc2n1Cc1ccco1 | inactive
Cc1cc(C)cc(N2C(=O)NC(=O)/C(=C\c3cc(C)n(C)c3C)C2=O)c1 | inactive
Cc1ccccc1NC(=NCCCN1CC1)Nc1ccccc1C | 9.47 µM (active)
O=c1c2ccccc2nc(/C=C/c2ccc(O)cc2)n1-c1ccc(O)cc1 | inactive
COCCCn1c(N)c(C(=O)NCc2ccco2)c2nc3ccccc3nc21 | inactive
Cc1cc(C=C2C(=O)NC(=S)NC2=O)c(C)n1-c1ccc2c(c1)OCO2 | 39.8 µM (active)
C=CCNC(=O)c1c(N)n(Cc2ccco2)c2nc3ccccc3nc12 | inactive
Cc1ccnc(NS(=O)(=O)c2ccc(NC=C3C(=O)N(C)C(=O)N(C)C3=O)cc2)n1 | inactive
O=C1C2(Cl)C3(Cl)C4(Cl)C(Cl)(Cl)C5(Cl)C3(Cl)C1(Cl)C5(Cl)C24Cl (configuration not stated) | 39.8 µM (active)
O=C1NCN(c2ccccc2)C12CCN(C(c1cc3ccccc3o1)c1nnnn1Cc1ccccc1)CC2 (configuration not stated) | 39.8 µM (active)
COc1cccc(C(c2nnnn2-c2ccc3c(c2)OCCO3)N2CCC3(CC2)C(=O)NCN3c2ccccc2)c1OC (configuration not stated) | 39.8 µM (active)
CC(=O)OC(C)(C)/C=C/C(=O)C(C)(O)C1C(O)CC2(C)C3CC=C4C(CC(O)C(=O)C4(C)C)C3(C)C(=O)CC12C (configuration not stated) | 0.189 µM (active)
CCCCCCCCn1sccc1=O | 25.1 µM (active)
Cc1cnc(SCc2ccccn2)nc1C1CCCN(C(=O)c2scc3c2CCCC3)C1 (configuration not stated) | 25.1 µM (active)
COc1ccc(Nc2cc(C)c3cc(NC(=O)c4ccccc4Cl)ccc3n2)cc1 | inactive

SMILES | Potency
O=C1NC(=O)C(=Cc2ccc(-c3ccccc3[N+](=O)[O-])o2)C(=O)N1 | inactive
COc1ccc(-n2nnnc2C(c2ccccc2OC(F)(F)F)N2CCC3(CC2)C(=O)NCN3c2ccccc2)cc1 (configuration not stated) | 39.8 µM (active)
COc1cccc(C(c2nnnn2C(C)(C)C)N2CCC3(CC2)C(=O)NCN3c2ccccc2)c1OC (configuration not stated) | 39.8 µM (active)
NP(=O)(Oc1ccc(Cl)cc1)Oc1ccc(Cl)cc1 | inactive
COc1ccc2c(c1)NP(=S)(Oc1ccccc1)N2 (configuration not stated) | inactive
COCCCNC(=O)c1c(NC(=O)c2ccccc2Cl)n(Cc2ccccc2)c2nc3ccccc3nc12 | inactive
CCOP(=O)(OCC)c1nc(-c2cccc3ccccc23)oc1N1CCOCC1 | inactive
O=C(Cn1c(NCCCl)nc2ccccc21)c1ccc(Br)cc1 | inactive
CCN(CC)c1ccc(N/C=C2\C(=O)NC(=O)N(Cc3ccco3)C2=O)cc1 | inactive
COc1ccc(Br)cc1CNCCc1cccc(Cl)c1 | inactive
CCCCn1c(N)c(C(=O)NCCN2CCOCC2)c2nc3ccccc3nc21 | inactive
CC1=CC2/C=C(\C)CCC(O)C(O)/C=C/C(=O)C23C(=O)NC(CC(C)C)C3C1C (configuration not stated) | 3.77 µM (active)
C[C@@H]1O[C@H](O[C@@H]2CC[C@@]3(C=O)[C@H]4CC[C@@]5(C)[C@@H](C6=CC(=O)OC6)CC[C@@]5(O)[C@@H]4CC[C@]3(O)C2)C[C@H](O)[C@@H]1O | 3.55 µM (active)
CN(c1ccc(O)cc1)c1ccc([N+](=O)[O-])c2nonc12 | 20 µM (active)
O=C(c1cccn2c(=O)c3cc(Br)ccc3nc12)N1CCC2(CC1)OCCO2 | inactive
CC(C)Sc1nc2[nH]cnc(N)c-2n1 | inactive
COc1ccccc1OCCCn1cc(C=O)c2ccccc21 | inactive
COc1ccc(C(=O)C2CCCN(Cc3ccc(C)s3)C2)cc1OC (configuration not stated) | inactive
COc1cccc(CNCCc2cccc(F)c2)c1OC | inactive
C=CCc1ccccc1OCCn1c(C2CC(=O)N(Cc3ccc(F)cc3)C2)nc2ccccc21 (configuration not stated) | 39.8 µM (active)
CC/C(=C(\c1ccc(O)cc1)c1ccc(OCCN(C)C)cc1)c1ccccc1 | 39.8 µM (active)
Fc1ccc(C2=CCN(C(c3cccs3)c3nnnn3CCc3ccccc3)CC2)cc1 (configuration not stated) | 39.8 µM (active)

SMILES | Potency
Cc1ccc(N2C(=O)/C(=C/NCc3ccccn3)C(=O)NC2=S)cc1 | inactive
CC[n+]1c(/C=C/C=C/c2ccc(N(C)C)cc2)sc2ccccc21 | 5.32 µM (active)
CN(C)C(=O)Oc1ccc2nnc3ccnn3c2c1 | inactive
O=C1NCN(c2ccccc2)C12CCN(C(c1cccc3ccccc13)c1nnnn1Cc1ccccc1)CC2 (configuration not stated) | 39.8 µM (active)
O=C(CN1C(=O)CN=C(c2ccccc2)c2ccccc21)Nc1cccc(C(F)(F)F)c1 | 31.6 µM (active)
O=C(Cc1cc(=O)oc2cc(O)ccc12)NN=Cc1ccc(N(CCCl)CCCl)cc1 | inactive
CCCCCCCCN1C(=O)[C@H](CC(=O)NCCc2ccccc2OC)C[C@@]2(C(=O)OC)CCCCC=C12 | 25.1 µM (active)
COc1cccc(-n2c(/C=C/c3ccc(O)c(O)c3)nc3ccccc3c2=O)c1 | inactive
C/C(=C\c1ccc(N(C)C)cc1)[N+](=O)[O-] | 22.4 µM (active)
COc1cccc(C(c2nnnn2C2CCCC2)N2CCC3(CC2)C(=O)NCN3c2ccccc2)c1OC (configuration not stated) | 39.8 µM (active)
N#CC1=C(N)Oc2c(c(=O)oc3ccccc23)C1c1ccc([N+](=O)[O-])o1 (configuration not stated) | inactive
COP(=O)(OC)c1nc(-c2cccc3ccccc23)oc1NCCc1ccccc1 | inactive
CCC(C)NC(=O)c1c(N)n(CCCOC)c2nc3ccccc3nc12 (configuration not stated) | inactive
COc1ccc(-n2c(/C=C/c3ccc(O)cc3)nc3ccccc3c2=O)cc1 | inactive
C[C@@]12CC[C@H](O)C[C@@H]1CC[C@H]1[C@@H]2C[C@@H](O)[C@]2(C)[C@@H](C3=CC(=O)OC3)CC[C@]12O | 3.16 µM (active)
Clc1cccc(N2Cc3cc(-c4ccccc4)ccc3-n3nncc3C2)c1 | 39.8 µM (active)
C[C@H]1CC[C@@H]2[C@@H](C)[C@H]3[C@H](C[C@H]4[C@@H]5CC=C6C[C@@H](O[C@@H]7O[C@H](CO)[C@H](O)[C@H](O[C@@H]8O[C@H](CO)[C@@H](O)[C@H](O)[C@H]8O)[C@H]7O[C@@H]7O[C@@H](C)[C@H](O)[C@@H](O)[C@H]7O)CC[C@]6(C)[C@H]5CC[C@]34C)N2C1 | 22.4 µM (active)
Oc1nc2ccccc2n1C1CCN(C(c2ccccc2)c2nnnn2-c2ccc3c(c2)OCCO3)CC1 (configuration not stated) | 14.1 µM (active)
O=c1ccc2cc(O[C@@H]3O[C@H](CO)[C@@H](O)[C@H](O)[C@H]3O)c(O)cc2o1 | inactive
CN1/C(=C\C=C2C(=O)NC(=S)NC2=O)C(C)(C)c2ccccc21 | 35.5 µM (active)
CC[C@@H]1CN2CCc3cc(OC)c(OC)cc3[C@H]2C[C@@H]1C[C@@H]1NCCc2cc(O)c(OC)cc21 | 0.0631 µM (active)
